# Screening data (PubChem BioAssay)
# This excerpt belongs to a sample that is enriched for hits.
# Dicer inh: human Dicer pre-microRNA cleavage inhibition | 47,000 tested, 6% active | AID 1347074 | z-score at 25 µM | cat-ELCCA pre-miR-21 Dicer processing, chemiluminescence; stronger effect = higher value | Q9UPY3; in the data active means z-score above about 3, passing the limit was not always enough;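 further: plate controls were vehicle for no effect and no enzyme for full effect; higher signal means more uncleaved substrate so more Dicer inhibition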
# * = called active by the depositor.
SMILES,Dicer inh
CCC1(c2cccc(OC)c2)CCCCNC1=O (stereo not drawn),1.4
Cc1csc2sc(/C=C(\C#N)S(=O)(=O)c3ccc(Cl)cc3)c(C)c12,0.54
O=C1Sc2ccc(S(=O)(=O)Nc3ccc(Br)cc3)c3cccc1c23,3.3*
O=C(O)c1ccc2c(=O)n3c4ccccc4nc3c3ccc(C(=O)O)c1c23,3.1*
c1ccc(Nc2nnc(-c3cccc4ccccc34)o2)cc1,0.59
CC1=N/C(=C\c2ccc3ccccc3c2)C(=O)O1,-0.93
O=C1NC(c2cccc(Br)c2)Nc2ccccc21 (stereo not drawn),2.1
COc1ccc2c(c1)-c1nc(C)sc1CC2,0.98
NS(=O)(=O)c1ccc(NC(=O)CCCC(=O)O)cc1,1.3
CCOC(=O)c1sc2c(c1OC(=O)c1ccco1)c(=O)n(-c1ccccc1)c(=S)n2-c1ccccc1,-0.12
Cc1ccc(-c2nnc(NCc3ccccc3)c3ccccc23)cc1S(=O)(=O)NCCO,0.06
Cn1c(Cc2ccccc2)nc2c(c1=O)C1(CCCCC1)Cc1ccccc1-2,-1.6
CC(=O)Nc1nc2ccc(Br)cc2s1,-3
CCOC(=O)NNc1ncc(C(F)(F)F)cc1Cl,1.4
CCOC(=O)C1=C(c2ccccc2)N=C2SCC(=O)N2C1c1cccc(OC)c1OC (stereo not drawn),0.38
Cc1onc(-c2ccccc2Cl)c1C(=O)OCC(=O)c1ccc(Br)cc1,3.9*
Cn1nc(C(F)(F)F)c(-c2ccc(F)cc2)c1NC(=O)Nc1ccccc1,-0.51
CCn1cc(C(=O)O)c(=O)c2cnc(N3CCN(C(=O)Nc4ccccc4)CC3)nc21,-0.82
CCCCn1c(C)nc2c(=O)oc3ccccc3c21,-0.43
O=c1c(-c2ccc(Cl)cc2)c(C(F)(F)F)oc2c(CN3CCCC3)c(O)ccc12,2.9
c1ccc2c(c1)nc1n2CN(CCN2CCOCC2)CN1,3.2*
CCOC(=O)CSc1nc(N2CCOCC2)c2c(c1C#N)CC(C)(C)OC2,-1.3
COc1cccc2c1OC1=C(C2)C(=O)CC(C)(C)C1,-0.28
O=C(Cn1cc(C(=O)c2ccco2)c2ccccc21)NCc1ccco1,-1.1
CCN(CC)C(=O)C1Sc2nnc(-c3ccccc3)n2NC1c1ccc(Cl)cc1 (stereo not drawn),2.2
SMILES,Dicer inh
Cc1ccc(C)n1-c1sccc1C(=O)O,2.6
Cc1ccc(-c2cc(C(F)(F)F)n3ncc(C(=O)Nc4ccc5c(c4)OCO5)c3n2)cc1,-0.12
CC1SCC(=NOC(=O)c2ccccc2Cl)CS1 (stereo not drawn),-1.3
COc1ccc(S(=O)(=O)N2CCN(C)CC2)cc1C,4*
CCn1c2ccccc2c2cc([N+](=O)[O-])ccc21,-0.68
CCOC(=O)C(C(=O)OCC)c1c([N+](=O)[O-])c(=O)n(C)c2ccccc12,-1.6
CC(=O)c1ccccc1C(=O)c1ccccc1,-1.2
CC1CCCN(S(=O)(=O)c2cc(Cl)c(Cl)cc2Cl)C1 (stereo not drawn),-0.41
CCOC(=O)C1=C(C)NC2=C(C(=O)CC(C)(C)C2)C1c1cccc2ccccc12 (stereo not drawn),-0.11
O=c1cc(Nc2ccc(OC(F)(F)F)cc2)c2ccccc2o1,3.2*
CSc1nc(NC(=O)NS(=O)(=O)c2ccccc2Cl)nc(C2CC2)n1,2
Cc1cccc(OCCSc2nc3ccccc3n2CCO)c1,5.6*
CSc1sc(-c2nc(C(C)(C)C)cs2)c2c1C(=O)CCC2,0.15
Cc1csc(NN=C2CCCCC2)n1,-0.29
COc1cc(C2c3c(oc4ccccc4c3=O)C(=O)N2Cc2ccc(F)cc2)ccc1O (stereo not drawn),1.1
Cc1ccc(S(=O)(=O)CCSC2=CC(=O)CC(C)(C)S2)cc1,-3.2
CC(=O)Nc1nc2ccc(NC(=O)c3sc4ccccc4c3Cl)cc2s1,0.3
COc1ccc(-c2nc3n(n2)C(c2ccc4c(c2)OCO4)C2=C(CC(C)(C)CC2=O)N3)cc1OC (stereo not drawn),3*
N#Cc1c(N2C(=O)c3ccccc3C2=O)sc2c1CCCC2,-1.5
Cc1csc2c(N3CCN(C(=O)c4ccc(Cl)cc4)CC3)ncnc12,0.31
CSc1nc(-c2cccnc2)nc(N)c1C#N,0.23
COc1cccc(/C=N/NC(=O)C2CCCN(C(=S)NNC3CC4C=CC3C4)CC2)c1O (stereo not drawn),3.7*
CCOC(=O)C1=Nn2c(nnc2-c2ccccc2)SC1,-0.48
CC(C)c1ccc(N2C(=O)C3C4C=CC(CC4)C3C2=O)cc1 (stereo not drawn),3.5*
C=CCn1c(=S)sc2c(N(Cc3ccccc3)Cc3ccccc3)ncnc21,-0.95
SMILES,Dicer inh
Cc1c(-n2cccc2)cc2c(c1[N+](=O)[O-])C(C)(C)CC2(C)C,-0.56
OCCCc1nc2n(n1)C(c1ccc(Cl)cc1)C=C(c1ccccc1)N2 (stereo not drawn),2.2
CC(C)(C)N1C(=O)C(c2ccccc2)S/C1=N\N=C\c1cccc([N+](=O)[O-])c1 (stereo not drawn),0.75
N#CC1=C2N=C(N)c3ccccc3N2C2=C(C(=O)CC(c3ccccc3)C2)C1c1ccc2c(c1)OCO2 (stereo not drawn),3.4*
O=C1c2cccc3cccc(c23)C(=O)N1Nc1ccccc1,0.66
CCN1C(=O)C2(/C(=C(/O)c3ccc(OC)cc3)C(=O)C(=O)N2CCOC)c2ccccc21 (stereo not drawn),0.23
CC1(C)CC(=O)C2=C(C1)Nc1ccccc1NC2c1cc(Cl)ccc1O (stereo not drawn),3.9*
Cc1nnc2sc(-c3cccc(F)c3)nn12,0.5
COc1ccc(C2Oc3ccccc3C=C2[N+](=O)[O-])cc1 (stereo not drawn),0.15
COc1cc(-n2c(SCC(=O)c3ccccc3)nc3ccccc3c2=O)c(OC)cc1Cl,-0.01
O=C(NCCCCCCO)OCC1c2ccccc2-c2ccccc21,-0.78
Nc1nc(-c2ccc(OCc3ccc(F)cc3)cc2)cs1,-1.5
CC1(C)CC(=O)C2=C(C1)Nc1ncnn1C2c1cccc(O)c1 (stereo not drawn),-0.16
O=c1[nH]c(CN2CCCCC2)nc2c1oc1ccccc12,-0.24
Cc1ccc(Nc2nc(-c3c(C)nc4ccccn34)cs2)cc1,3
CC(=O)Nc1c(-c2ccccc2)oc2ccccc2c1=O,3.3*
CCC(=O)Nc1ncc([N+](=O)[O-])s1,1
CCC(Sc1nnc2c3ccccc3n(C)c2n1)C(=O)Nc1nnc(C)s1 (stereo not drawn),-0.49
CCCN1C(=O)C(O)(CC(=O)c2ccc(C)s2)c2cc(Br)ccc21 (stereo not drawn),0.78
O=C(CC1(O)C(=O)N(CCc2ccccc2)c2ccc(Br)cc21)c1ccco1 (stereo not drawn),2.6
CCc1ccc(-c2ncnn2-c2ccc(Cl)cc2)cc1,3.2*
COc1ccccc1C1C2=C(CCCC2=O)Nc2nnnn21 (stereo not drawn),1.6
O=C(CSc1n[nH]c(=O)n1-c1ccccc1)c1ccc(Cl)cc1,-3.5
O=C(Nc1nnc(COc2ccc(Cl)cc2)s1)c1ccco1,4*
CC(=O)OC1CC2C(=C3CCC(O)CC31C)CCC1(C)C(C(C)CCCC(C)C)CCC21 (stereo not drawn),0.56
SMILES,Dicer inh
CC(=O)Oc1ccc(C2C(C#N)=C(C)NC3=C2C(=O)CCC3)cc1 (stereo not drawn),-0.67
CCCCc1c(O)nc2sc3ccccc3n2c1=O,0.25
O=C(CCSc1nc(-c2ccco2)cc(C(F)(F)F)n1)Nc1ccccc1,-0.26
CSC(=CC(=O)c1ccc(Cl)cc1)SC,-0.68
Cc1c(C)c(C)c(S(=O)(=O)Oc2ccccc2N2CC(C)OC(C)C2)c(C)c1C (stereo not drawn),0.29
C[N+](C)(C)CCOP(=O)(O)OP(=O)([O-])OC[C@H]1O[C@@H](n2ccc(N)nc2=O)C(O)[C@H]1O (stereo partly drawn),-0.36
CN(C)c1ccc(-c2nc3ccccc3c(=O)[nH]2)c(Cl)c1,-0.76
O=C(CSc1nnnn1-c1ccccc1)N1CCN(S(=O)(=O)c2ccccc2)C1,2.9
COC(=O)c1scc(C)c1-n1c(C)ccc1C,-1.4
C=C1SC(=Nc2ccccc2Cl)N(C(=O)c2ccc([N+](=O)[O-])cc2)C1(C)C,-1.2
